Measured values taken from PubChem BioAssay (NCI).
Compounds without any hit were thinned out: in the full panel of roughly 83,000, 20% have a hit.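 The test compound was applied at a single concentration to cells in 96-well plates for 48 hours, and percent growth was recorded.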 Values without a mark were called inactive. Calls of active or inactive are those of the source. The calls were made as follows: active = growth percent below 10; inactive = the rest.

How the values were obtained:
Test in all cases: NCI-60 one-dose screen, 48 h (100 = growth as untreated, 0 = no growth, -100 = all killed)
Conditions in all cases: 10 µM unless noted
DU-145 prostate = test system: DU-145 prostate
K-562 leukemia = test system: K-562 leukemia
MALME-3M melanoma = test system: MALME-3M melanoma
MDA-MB-231 breast = test system: MDA-MB-231 breast
RXF 393 renal = test system: RXF 393 renal
SF-268 CNS = test system: SF-268 CNS
SF-295 CNS = test system: SF-295 CNS
SF-539 CNS = test system: SF-539 CNS
UACC-257 melanoma = test system: UACC-257 melanoma
M14 melanoma = test system: M14 melanoma
HCT-15 colon = test system: HCT-15 colon
HT29 colon = test system: HT29 colon
SNB-75 CNS = test system: SNB-75 CNS
SNB-19 CNS = test system: SNB-19 CNS
U251 CNS = test system: U251 CNS
PC-3 prostate = test system: PC-3 prostate
SK-MEL-5 melanoma = test system: SK-MEL-5 melanoma
UACC-62 melanoma = test system: UACC-62 melanoma
LOX IMVI melanoma = test system: LOX IMVI melanoma
SK-MEL-28 melanoma = test system: SK-MEL-28 melanoma

SMILES	growth (DU-145 prostate)	growth (K-562 leukemia)	growth (MALME-3M melanoma)	growth (MDA-MB-231 breast)	growth (RXF 393 renal)	growth (SF-268 CNS)	growth (SF-295 CNS)	growth (SF-539 CNS)	growth (UACC-257 melanoma)	growth (M14 melanoma)	growth (HCT-15 colon)	growth (HT29 colon)	growth (SNB-75 CNS)	growth (SNB-19 CNS)	growth (U251 CNS)	growth (PC-3 prostate)	growth (SK-MEL-5 melanoma)	growth (UACC-62 melanoma)	growth (LOX IMVI melanoma)	growth (SK-MEL-28 melanoma)
CCOC(=O)C1=C(c2ccccc2)N=C2N(c3ccccc3)N=C(C(C)=O)N2C1c1ccc(Br)cc1 (stereo not given)	101%	86.9%	97.3%	89.2%	66.8%	92.6%	90.3%	96.3%	93.4%	100%	92.2%	85.1%	85.8%	88.7%	98%	77.6%	94%	72.4%	95.4%	99.9%
COc1c(O[C@@H]2OC(CO)[C@H](O)[C@H](O)C2O)cc2oc3cc(O)c(CC=C(C)C)c(O)c3c(=O)c2c1CC=C(C)C (stereo not given in full)	104%	68.5%	104%	68.5%	110%	92.1%	93.2%	107%	91.3%	86.2%	97.9%	93.6%	93.9%	96.1%	77.9%	73.8%	97.8%	83.8%	85.2%	106%
COC1=C(OC)C(=O)C(CCCCCCCCCCO)=C(C)C1=O	72%	45.7%	87%	42%	64%	64.2%	77.8%	74%	46%	92.7%	79.7%	105%	62.1%	93%	58.3%	69.5%	45%	59.4%	11.5%	102%
COc1cccc(CNc2nnc(C)c(C)n2)c1O	108%	102%	108%	96.3%	123%	100%	97%	99.7%	95%	101%	98.9%	105%	100%	93.4%	99.1%	87.2%	91.6%	97.1%	98.8%	109%
O=C1/C(=C/c2cccc([N+](=O)[O-])c2)COc2ccc(O)c(O)c21	2.4% (active)	6.45% (active)	-53.3% (active)	-76.9% (active)	-81.3% (active)	-4.32% (active)	58.6%	-89.1% (active)	3.37% (active)	-63.9% (active)	-3.34% (active)	-12% (active)	7.32% (active)	-47.3% (active)	-89% (active)	-38.9% (active)	16.7%	-83.3% (active)	-93.6% (active)	-48.3% (active)
CCCCCCCCCCCCCC[n+]1ccc2c(C)c3c(c(C)c2c1)c1cc(O)ccc1n3CC	-93.4% (active)	-55.7% (active)	-84.7% (active)	-74.6% (active)	-63.3% (active)	-82.7% (active)	-54.3% (active)	-83.9% (active)	-69.3% (active)	-86.7% (active)	19.9%	4.46% (active)	-59.9% (active)	-77.9% (active)	-89% (active)	-88% (active)	-89.9% (active)	-68.5% (active)	-70% (active)	-93.9% (active)
N=C(N)c1ccc(-c2ccc(-c3ccccc3)s2)nc1	92.1%	14.5%	101%	86.1%	87.2%	93.8%	88%	88.2%	96%	88.7%	44.9%	26.7%	88.4%	87.5%	41.1%	80.5%	87.5%	91.6%	51.3%	109%
O=C(Nc1ncc(Cc2ccc(Cl)cc2)s1)C1=NCCCCN1	105%	95.4%	102%	110%	119%	103%	102%	102%	108%	104%	98.9%	102%	102%	106%	106%	101%	99.8%	97.7%	98.7%	108%
N#C/C(Sc1nc2sc3c(c2c(=O)n1Cc1ccccc1)CCCC3)=C1/SC=C(c2ccc(Cl)cc2)N1c1ccccc1	119%	82.5%	89.8%	86.4%	90.9%	78%	88.9%	72.3%	108%	90.5%	117%	98.7%	71.2%	82.3%	72.8%	84.2%	95.9%	90.3%	82.1%	109%
COc1ccc(-c2ccc(-c3ccc(C(=N)N)nc3)s2)cc1	-91.5% (active)	-27% (active)	87.7%	-79.8% (active)	66.4%	-65.4% (active)	-81.2% (active)	-98.4% (active)	84.6%	-56.6% (active)	-77% (active)	-43.1% (active)	116%	4.32% (active)	-51.9% (active)	-37.4% (active)	70.8%	-94.2% (active)	-89% (active)	93.8%
COc1cc(NC(=O)c2cncnc2Nc2ccc3c(ccn3Cc3cccc(F)c3)c2)cc(OC)c1	79.9%	15.4%	71.6%	57.4%	62.5%	68.9%	50.4%	44.4%	72.7%	47.2%	33.7%	20%	8.48% (active)	74.7%	41.1%	43.5%	59.7%	55%	40.3%	59.6%
c1ccc2cc(Cn3cc[n+](Cc4ccc5ccccc5c4)c3)ccc2c1	53.2%	22.5%	13.8%	18.7%	35.1%	32.1%	70.3%	50.2%	-9.54% (active)	16.1%	91.2%	-31% (active)	19.3%	29.8%	21.8%	15.4%	-46.4% (active)	10.3%	37.5%	20.3%
CCN=c1sc2c(n1NC(=O)c1cc3ccc1CCc1ccc(cc1)CC3)C(=O)c1ccccc1C2=O	-91.4% (active)	-28.5% (active)	-87.4% (active)	-7.49% (active)	-87.2% (active)	-10.6% (active)	31%	-94.4% (active)	-90.5% (active)	-93.5% (active)	-68.1% (active)	49%	-98.2% (active)	-74.3% (active)	-81.5% (active)	-2.79% (active)	-96.9% (active)	-54% (active)	-83.9% (active)	-81.2% (active)
COc1cc(C2=Nc3c(N)nc(N)nc3NC(c3cccc(Nc4ccnc5cc(C(F)(F)F)ccc45)c3)C2)cc(OC)c1OC (stereo not given)	89.6%	21.5%	90.6%	57.8%	45.1%	63.3%	82.5%	79.3%	77.7%	72.3%	58%	45.5%	68.9%	78.2%	61%	58.5%	64.1%	87.2%	66%	101%
O=C(N/N=C/c1ccccc1Cl)c1ccccc1Nc1ccnc(C(F)(F)F)c1	29.4%	4.98% (active)	5.72% (active)	-17.1% (active)	-13.4% (active)	14.1%	-41.1% (active)	4.39% (active)	-2.5% (active)	23.1%	10.4%	3.22% (active)	-14.5% (active)	17.1%	3.95% (active)	2.99% (active)	-50.7% (active)	-32.7% (active)	4.1% (active)	25.7%
COc1ccc(-c2cc(-c3ccc(Cl)cc3)c(C#N)c(=O)n2CCCCC(=O)NO)cc1	78.2%	61.8%	73.3%	52.1%	37.3%	85.2%	90.2%	82.5%	80%	72.6%	20.9%	83.9%	76.7%	78%	69.7%	70.6%	39.1%	87.1%	-14.3% (active)	79.3%
